This is a sample that favours compounds with a hit; in the whole collection about 3.9% have one here.
3CLpro inhibitor – SARS-CoV 3CLpro protease inhibition. 0.14% of 290,000 active. inhibition, % at 6 µM. recombinant SARS-CoV 3CLpro, quenched FRET peptide cleavage. AID 1706. P0C6X7; in the data active = inhibition above about 12%
Autofluor counter – flagged as autofluorescent in microsphere protease counterscreen. compound autofluorescence counterscreen, microsphere flow cytometry; active compounds read high. fluorescence intensity (concentration not given with the values). 3.1% of 360,000 active. AID 624483; in the data active = fluorescence intensity above about 16000; inconclusive = no clear call, values can overlap the other calls
CCHFV vOTU inh – CCHFV vOTU protease inhibition; Pep-AMC fluorescence; inhibition, % at 11.5 µM; 0.55% of 370,000 active; AID 651958; in the data active = inhibition above about 30%
Anthrax LF prot – blocks Bacillus anthracis lethal factor protease | P15917 | multiplex microsphere protease cleavage assay, LF | inhibition, % at 10 µM | 0.12% of 360,000 active | AID 588501
Target sequence (P15917 whole entry, looked up): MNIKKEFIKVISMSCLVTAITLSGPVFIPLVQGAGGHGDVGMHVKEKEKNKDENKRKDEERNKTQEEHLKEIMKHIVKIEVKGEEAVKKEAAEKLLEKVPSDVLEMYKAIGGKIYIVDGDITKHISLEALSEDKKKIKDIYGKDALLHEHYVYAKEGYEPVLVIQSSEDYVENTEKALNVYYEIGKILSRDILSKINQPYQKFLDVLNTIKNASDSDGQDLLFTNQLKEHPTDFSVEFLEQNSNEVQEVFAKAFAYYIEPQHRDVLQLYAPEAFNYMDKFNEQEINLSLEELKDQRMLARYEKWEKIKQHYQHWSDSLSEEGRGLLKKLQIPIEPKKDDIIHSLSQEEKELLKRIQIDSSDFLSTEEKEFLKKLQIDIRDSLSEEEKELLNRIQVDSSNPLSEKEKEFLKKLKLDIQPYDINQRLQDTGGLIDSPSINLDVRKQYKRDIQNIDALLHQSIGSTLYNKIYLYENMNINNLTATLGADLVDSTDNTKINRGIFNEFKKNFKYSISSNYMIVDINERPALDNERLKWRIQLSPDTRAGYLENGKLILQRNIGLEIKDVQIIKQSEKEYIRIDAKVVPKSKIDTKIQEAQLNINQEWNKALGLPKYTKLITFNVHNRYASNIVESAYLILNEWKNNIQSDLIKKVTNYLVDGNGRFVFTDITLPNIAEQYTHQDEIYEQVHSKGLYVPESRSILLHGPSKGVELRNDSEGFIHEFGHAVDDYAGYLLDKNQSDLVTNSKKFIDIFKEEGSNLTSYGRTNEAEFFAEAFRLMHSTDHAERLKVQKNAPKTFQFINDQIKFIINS
BoNT-F LC inh – blocks Botulinum neurotoxin F light chain protease; inhibition, % at 10 µM; AID 588497; 0.22% of 360,000 active; Multiplex microsphere protease cleavage assay, flow cytometry; in the data active = inhibition above about 35%, passing the limit was not always enough; inconclusive = no clear call, values can overlap the other calls
BoNT-A LC inh2 – BoNT A light chain protease inhibition | multiplex microsphere protease substrate cleavage, flow cytometry | inhibition, % at 10 µM | 0.17% of 360,000 active | AID 588499
BoNT-A LC CP1 – BoNT/A light chain protease inhibition; shares compounds with BoNT-F LC inh; multiplex microsphere protease assay, flow cytometry; inhibition, % at 10 µM; 3% of 720 active; AID 602139; in the data active = inhibition above about 32%
BoNTF LC inh 1 – BoNT/F light chain protease inhibition; shares compounds with BoNT-F LC inh; multiplex microsphere protease cleavage assay, flow cytometry; inhibition, % at 10 µM; 720 tested, under 10 active; call rule not given here
LF protease CP1 – Bacillus anthracis lethal factor protease inhibition; 720 tested, under 10 active; inhibition, % at 10 µM; multiplex microsphere protease cleavage assay, LF; shares compounds with BoNT-F LC inh; call rule not given here
Of the large screens only hits and unclear results are named; the others gave an inactive call (follow-up assays come after a bar, where shown). Cut-off read from the data, not from the text of the source, unless noted: active = inhibition above about 30%; inconclusive = no clear call, values can overlap the other calls; inactive = below that.

COC(=O)c1ccc(C(=O)OC)c(NC(=O)CN(C)Cc2ccc(Cl)c(Cl)c2)c1	Anthrax LF prot 37, BoNT-F LC inh 65 | BoNT-A LC CP1 inactive | BoNTF LC inh 1 inactive | LF protease CP1 inactive
CC[C@]12c3[nH]c4ccccc4c3CCN1C(=O)C(CC(=O)NCCc1ccccn1)C[C@@H]2C(=O)N1CCN(C(=O)c2ccco2)CC1 (stereo partly drawn)	none (no result: 3CLpro inhibitor)
COc1ccc(CCN(C)C(=S)Nc2ccc(SC(F)F)cc2)cc1OC	none
Cc1ccc(C(=O)Nc2ccc(S(=O)(=O)N3CCc4ccccc4C3)cc2)o1	BoNT-F LC inh 36 | BoNT-A LC CP1 inactive | BoNTF LC inh 1 inactive | LF protease CP1 inactive
Cc1cc(/C=C(\C#N)C(=O)O)c(C)n1CC(C)C	none
CCCNC(=O)C1(C)CCN(Cc2ccc(OCc3ccccc3)cc2)C1 (stereo not drawn)	none (no result: 3CLpro inhibitor)
CCN(CC)CCCNC(=O)c1oc(=O)c2ccccc2c1-c1ccc(C)cc1	none (no result: 3CLpro inhibitor, Autofluor counter, Anthrax LF prot, BoNT-F LC inh, BoNT-A LC inh2)
COC(=O)c1ccc(-n2nnnc2SC)cc1	Autofluor counter inconclusive
Cn1nc(C(C)(C)C)cc1N1C(=O)CCC1(C)C(=O)NCc1ccccc1 (stereo not drawn)	none (no result: 3CLpro inhibitor)
CCN(CC)S(=O)(=O)c1ccc(C(=O)NC(=S)N2CCN(c3ccccc3O)CC2)cc1	none (no result: 3CLpro inhibitor)
CNC(=S)N1N=C(c2cccs2)CC1c1ccc(F)cc1 (stereo not drawn)	BoNT-F LC inh 50 | BoNT-A LC CP1 inactive | BoNTF LC inh 1 inactive | LF protease CP1 inactive
NC(=O)CSc1nnc(-c2ccccc2F)n1C1CC1	none
Cc1occc1-c1nnc(SCC(=O)c2c[nH]c3ccccc23)n1C	Anthrax LF prot 45, BoNT-A LC inh2 54 | BoNT-A LC CP1 inactive | BoNTF LC inh 1 inactive | LF protease CP1 inactive
CCN(CC)C(=O)c1ccc(NC(=O)c2cccc(S(=O)(=O)N3CCN(Cc4ccccc4)CC3)c2)cc1	Autofluor counter inconclusive, BoNT-A LC inh2 57 (no result: 3CLpro inhibitor) | BoNT-A LC CP1 inactive | BoNTF LC inh 1 inactive | LF protease CP1 inactive
CCCn1c(SCC(=O)c2c[nH]c3ccccc23)nnc1-c1ccncc1	BoNT-A LC inh2 53 | BoNT-A LC CP1 inactive | BoNTF LC inh 1 inactive | LF protease CP1 inactive
CCCS(=O)(=O)NC(=O)C1(C)CCN(C(=O)c2ccc3c(c2)OCO3)C1 (stereo not drawn)	none (no result: 3CLpro inhibitor)
Cn1nnnc1SCCNCc1cccnc1	none
CCOC(=O)c1sc(NC(=O)C2CC2)nc1C	none
CC(C)CC(C(=O)NC(C)(C)C)N(Cc1cccs1)C(=O)c1snc(C(N)=O)c1N (stereo not drawn)	none
CCn1c(CC(=O)Nc2ccccc2F)nnc1SCC(=O)NC1CCCC1	none
COC(=O)C1=C(C)N(CC(C)C)C(=S)NC1c1ccc(-c2ccccc2)cc1 (stereo not drawn)	none (no result: 3CLpro inhibitor, Autofluor counter, Anthrax LF prot, BoNT-F LC inh, BoNT-A LC inh2)
NS(=O)(=O)c1cc([N+](=O)[O-])ccc1NCc1cccnc1	BoNT-F LC inh 39 | BoNT-A LC CP1 inactive | BoNTF LC inh 1 inactive | LF protease CP1 inactive
O=c1[nH]cnc2sc3c(c12)CCN(Cc1ccccc1)C3	none
Cc1c(C(=O)Nc2ccccc2)oc2c1C(=O)CC(C)(C)C2	none
CCc1ccc(C(=O)CN2C(=O)NC3(CCCCCC3)C2=O)cc1	BoNT-F LC inh 43 (no result: 3CLpro inhibitor) | BoNT-A LC CP1 inactive | BoNTF LC inh 1 inactive | LF protease CP1 inactive
CCN(CC(=O)Nc1ccccc1C(F)(F)F)C(=O)c1cccc(S(=O)(=O)N2CCN(C)CC2)c1	Autofluor counter inconclusive (no result: 3CLpro inhibitor)
Cc1cc(C)c2cc3c(N)c(C(=O)N4CCOCC4)sc3nc2c1	none | BoNT-A LC CP1 inactive | BoNTF LC inh 1 inactive | LF protease CP1 inactive
CCCOC(=O)c1ccc(NC(=O)c2cc(=O)[nH]c3ccccc23)cc1	Autofluor counter inconclusive
CC(C)Nc1nc(NC(C)C)nc(Oc2ccc(=O)n(C)n2)n1	none
S=C(NCc1ccc(Cl)cc1)OC1CCC12CCC(c1ccccc1)CC2 (stereo not drawn)	none (no result: 3CLpro inhibitor, Autofluor counter, Anthrax LF prot, BoNT-F LC inh, BoNT-A LC inh2)
O=C(Nc1ccc(F)c(F)c1)c1cnc(-c2ccccc2)nc1-c1ccccc1	Autofluor counter inconclusive, Anthrax LF prot inconclusive, BoNT-F LC inh inconclusive, BoNT-A LC inh2 inconclusive
CCSc1ncnc2c1sc1nc3c(cc12)COC(C)(C)C3	BoNT-F LC inh 36 | BoNT-A LC CP1 inactive | BoNTF LC inh 1 inactive | LF protease CP1 inactive
COCCNc1nnc(SCC(=O)c2c[nH]c3ccccc23)s1	BoNT-A LC inh2 52 | BoNT-A LC CP1 inactive | BoNTF LC inh 1 inactive | LF protease CP1 inactive
Cc1[nH][nH]c(=O)c1C(c1ccc(-c2ccc(C(=O)O)cc2)o1)c1c(C)[nH][nH]c1=O	none
Cc1ccc(C)c2nc3sc(C(=O)N4CCOCC4)c(N)c3cc12	none | BoNT-A LC CP1 inactive | BoNTF LC inh 1 inactive | LF protease CP1 inactive
CCn1c(=O)c(C(=O)Nc2cccnc2)c(O)c2ccccc21	BoNT-F LC inh 40 | BoNT-A LC CP1 inactive | BoNTF LC inh 1 inactive | LF protease CP1 inactive
COc1ccccc1C(=O)NCC[N+](C)(C)C	none (no result: 3CLpro inhibitor)
COCCCNC(=O)C(Cc1ccccc1)NS(=O)(=O)c1ccc2c(c1)c(=O)n(C)c(=O)n2C (stereo not drawn)	BoNT-F LC inh 52 | BoNT-A LC CP1 inactive | BoNTF LC inh 1 inactive | LF protease CP1 inactive
CCCCCC(=O)Nc1ccc(S(=O)(=O)Nc2cc(OC)nc(OC)n2)cc1	BoNT-F LC inh 39 | BoNT-A LC CP1 inactive | BoNTF LC inh 1 inactive | LF protease CP1 inactive
Cc1cccc2cc3c(N)c(C(=O)N4CCc5ccccc54)sc3nc12	none | BoNT-A LC CP1 inactive | BoNTF LC inh 1 inactive | LF protease CP1 inactive
COc1cc(C(=O)N(C)CCOc2ccc(C)cc2)ccc1OC1CCN(C(C)=O)CC1	Anthrax LF prot 30, BoNT-F LC inh inconclusive | BoNT-A LC CP1 inactive | BoNTF LC inh 1 inactive | LF protease CP1 inactive
OC1(c2cccc(C(F)(F)F)c2)CCN(Cc2nnnn2Cc2ccccc2)CC1	none
CCS(=O)(=O)N1CCC(C(=O)Oc2ccccc2)CC1	BoNT-F LC inh 39 | BoNT-A LC CP1 inactive | BoNTF LC inh 1 inactive | LF protease CP1 inactive
CCOc1ccc2nc3sc(C(=O)N4CCOCC4)c(N)c3cc2c1	none | BoNT-A LC CP1 inactive | BoNTF LC inh 1 inactive | LF protease CP1 inactive
O=[N+]([O-])c1ccc(/C=[N+](\[O-])CCO)o1	none
Cc1ccc2c(c1)N(CC(=O)N1CCCCCC1)C(=O)C(C)O2 (stereo not drawn)	none
COc1ccc(NS(=O)(=O)c2ccc(N3CC(O)=C(c4ccccc4)C3=N)cc2)cc1	none
O=c1c(Cl)c2oc3ccccc3nc-2c2ccccc12	BoNT-A LC inh2 47 (no result: CCHFV vOTU inh) | BoNT-A LC CP1 32 | BoNTF LC inh 1 inactive | LF protease CP1 inactive
Cc1ccc2nc(SCC(=O)c3c[nH]c4ccccc34)[nH]c2c1	BoNT-A LC inh2 58 | BoNT-A LC CP1 inactive | BoNTF LC inh 1 inactive | LF protease CP1 inactive
CCOC(=O)c1sc2nc(-c3ccco3)c3c(c2c1N)CC(C)(C)OC3	BoNT-A LC inh2 33 (no result: 3CLpro inhibitor) | BoNT-A LC CP1 inactive | BoNTF LC inh 1 inactive | LF protease CP1 inactive

From PubChem
